Data taken from PubChem BioAssay AID652054 (National Center for Advancing Translational Sciences (NCATS), 2013).
Among all 360,000 compounds or so, about 9,100 (2.5%) were called active. Roughly 4% stayed inconclusive and do not appear here. For the sample, actives were picked, then their nearest neighbours and some compounds at random. Values without a mark were called inactive. Cut-off read from the data, not from the text of the source: active = max response below about -50%; inconclusive = no clear call, values can overlap the other calls; inactive = above that.

Target: D(3) dopamine receptor (Homo sapiens) (UniProt P35462)
Sequence (P35462 whole entry, looked up): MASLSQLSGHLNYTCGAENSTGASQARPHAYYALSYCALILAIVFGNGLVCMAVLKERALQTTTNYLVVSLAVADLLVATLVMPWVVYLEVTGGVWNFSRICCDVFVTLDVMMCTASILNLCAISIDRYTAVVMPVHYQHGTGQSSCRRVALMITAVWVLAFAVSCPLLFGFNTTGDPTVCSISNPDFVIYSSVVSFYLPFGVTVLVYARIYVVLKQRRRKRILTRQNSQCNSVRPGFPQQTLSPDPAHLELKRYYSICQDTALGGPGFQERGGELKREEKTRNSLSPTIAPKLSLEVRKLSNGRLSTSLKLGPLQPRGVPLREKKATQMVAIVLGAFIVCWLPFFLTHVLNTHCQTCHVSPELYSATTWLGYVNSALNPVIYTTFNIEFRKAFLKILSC
Assay: qHTS of D3 Dopamine Receptor Antagonist: qHTS
Details: D3R cells, DiscoveRx beta-arrestin luminescence, antagonist mode; hits give low values
Excerpt: D3 DARs represent a very important target for the treatment of several neuropsychiatric disorders. Indeed, one of the most promising therapeutic applications for the D3 DAR is in the area of addiction and related disorders. […] These findings have been observed with a number of addictive substances including cocaine, amphetamine, nicotine, and alcohol. […] Antagonism of the D3 DAR may also be therapeutic in the treatment of schizophrenia or psychosis. […] Since the D3 DAR is expressed in areas of the CNS associated with the control of mood and emotion, it has been hypothesized that selective antagonism of the D3 DAR may be effective in treating psychosis without inducing the motor side effects typically seen with D2 DAR antagonists.
This part of the project aims to discover novel antagonist.
NIH Chemical Genomics Center [NCGC]
NIH Molecular Libraries Probe Centers Network [MLPCN]
Assay Submitter (PI): David Sibley, NINDS
Freshly passaged cells are plated in 1536 well white, solid bottom plates at a density of 1500 cells/well in 3microl of complete media. After an overnight incubation at 37 degrees C in 5% CO2, cells are loaded with 23nl of test compound from the compound library (as well as dopamine controls) using a 1536 pintool and incubated at 37 degrees C for 90 minutes. Two microliters of DiscoveRx reagent is then added to all cells, and they are incubated for an additional 30 - 60 minutes at room temperature. Following incubation, luminescence is measured on a ViewLux CCD-based luminometer reader using a 20 sec exposure time.
% is set by controls: 0 for no effect and ±100 for the full control effect.

Row | Structure (SMILES) | max response, negative = inhibition
1 | CCOC(=O)C1CCCN(C(=O)c2cc(-c3cccs3)oc2C)CC1 (centres undefined) | 11%
2 | CCOC(=O)C1=CCC(c2ccc(F)cc2)N(S(=O)(=O)c2ccc(C)cc2)C1 (centres undefined) | -25.7%
3 | COc1ccc(CC(=O)N/N=C/c2cc([N+](=O)[O-])cc(Br)c2O)cc1 | -79.9% (active)
4 | CCCOc1ccc(F)cc1-c1cc(C(=O)Nc2ccc(F)c(Cl)c2)[nH]n1 | -15.7%
5 | CCCCn1nnnc1C(c1ccccc1)N1CCN(c2ccccc2OC)CC1 (centres undefined) | -12.3%
6 | O=C(c1ccccc1Oc1ccccc1)N1CCN(c2ccc(F)cc2)CC1 | 11.3%
7 | CC(C)N1C(=O)c2ccccc2NC(=O)C1C(=O)NCc1cccs1 (centres undefined) | -19.3%
8 | COC(=O)c1cccc(NC(=O)CN2CCC(NC(=O)c3cc(OC)c(OC)c(OC)c3)CC2)c1 | 24%
9 | CCCS(=O)(=O)NC(=O)C1(C)CCN(C(=O)c2sccc2C)C1 (centres undefined) | 18.5%
10 | CN(Cc1c(F)cccc1Cl)C(=O)COC(=O)Cn1cnc2ccccc2c1=O | 16%
11 | Cc1cc(C)c(C#N)c(SCC(=O)Nc2ccccc2)n1 | -13.9%
12 | O=C(NC(=S)N1CCN(Cc2ccccc2)CC1)c1ccccc1 | -1.99%
13 | CCCCC(=O)N(C)c1c(CC)nc2c(OCc3ccc(Cl)cc3Cl)cccn12 | -63.9% (active)
14 | C[C@H](CO)N1C[C@H](C)[C@@H](CN(C)Cc2ccc3c(c2)OCO3)OCc2cnnn2CCCC1=O | 9.24%
15 | COc1c(C)cc(C(O)c2ncc(-c3cccc(C(F)(F)F)c3)[nH]2)cc1C (centres undefined) | 0%
16 | COc1cccc(CC2(CO)CCN(Cc3cnc(-c4cccc(C)c4)nc3)CC2)c1 | 33.5%
17 | COC(=O)c1ccc2nc(-c3cccc(Br)c3)c(Cc3ccccc3C(F)(F)F)n2c1 | 0%
18 | O=[N+]([O-])c1ccc(N2CCSCC2)cc1O | -6.65%
19 | OC[C@@H]1CN(C2CCCC2)C[C@H](n2cnc3c(NC4CCC4)ncnc32)O1 | -7.86%
20 | CCOc1ccc(CCN2C(=O)C(=O)N([C@@H](Cc3ccc(O)cc3)CN3CCC[C@H]3CN3C(=O)C(=O)NC[C@@H]3CC(C)C)C[C@@H]2Cc2ccccc2)cc1 | -23.4%
21 | CCCCN(CC)CCNC(=O)c1[nH]c(C)c(C(C)=O)c1C | -58.3% (active)
22 | CCCNC(=O)C1(C)CCN1C(=O)Cc1ccc(-c2ccccc2)cc1 (centres undefined) | -20.6%

Row | Structure (SMILES) | max response, negative = inhibition
23 | CC(Oc1ccccc1[N+](=O)[O-])C(=O)N/N=C/c1ccoc1 (centres undefined) | -27.6%
24 | COc1cc2c(cc1OC)CN(CC(=O)Nc1ccc(F)cc1)CC2 | -16.8%
25 | Cc1ccc(CN(C)C[C@@H]2OCc3cnnn3CCCC(=O)N([C@@H](C)CO)C[C@H]2C)cc1 | -25.2%
26 | CCOC(=O)c1sc(NC(=O)c2cc(S(=O)(=O)N3CCOCC3)ccc2C)nc1C | -55.1% (active)
27 | COC(=O)c1ccc(Oc2nc(Nc3ccc(F)cc3)nc(N3CCCC3)n2)cc1 | -22.6%
28 | CC1(Cc2ccccc2C#N)C(=O)Nc2ccc(-c3ccc4[nH]ccc4c3)cc21 (centres undefined) | -15.9%
29 | O=C(Nc1ccc(Cl)c(C(F)(F)F)c1)C1Cc2c(-c3ccccc3Oc3ccccc3)ccnc2O1 (centres undefined) | 0%
30 | O=C(C[n+]1cc(-c2ccc(Cl)c(Cl)c2)n2c1CCC2)c1cccs1 | -18.5%
31 | Clc1cccc(Cl)c1OCCOCCNCc1ccccc1 | 43.5%
32 | CCOCCCNCc1ccc(OCc2ccc(F)cc2)c(OC)c1 | 13.1%
33 | COC(=O)c1ccc(CN2CCC(CO)(Cc3ccc(OC)cc3)CC2)cc1 | -62.3% (active)
34 | CC1(C(=O)Nc2ccc3c(c2)OCCO3)CN(S(C)(=O)=O)CC(=O)N1Cc1cccc(F)c1 (centres undefined) | 3.16%
35 | COc1ccc(C(=O)C(OP(=O)(OC)OC)c2ccccc2OC)cc1 (centres undefined) | 2.58%
36 | COCCNc1ncnc2c1ncn2[C@H]1CN(Cc2ccc(OC)cc2)C[C@@H](CO)O1 | 6.87%
37 | O=C(/C=C/[C@H]1O[C@@H](n2cnc3c(NC(=O)c4ccccc4)ncnc32)[C@H](O)[C@@H]1O)NCc1ccccc1 | 0%
38 | CC(=O)Nc1ccc(C=CC(=O)c2ccc([N+](=O)[O-])cc2)cc1 | 1.23%
39 | Cc1ccc2c(c1)C1CN(C)CCC1N2C(=S)Nc1ccc(Cl)cc1Cl (centres undefined) | -8.46%
40 | CCCCN(C)C(=O)C1CCN(Cc2ccccn2)CC1 | -26.1%
41 | Oc1ccc(N=Nc2nccs2)c(O)c1 | -73.7% (active)
42 | COc1ccc(C[C@H]2CN3C(=NC[C@H]3C)N2CCNC(=O)CCC2CCCCC2)cc1 | -71.7% (active)
43 | CCOC(=O)C1CCN(S(=O)(=O)c2cc(F)ccc2OC)CC1 | 2.14%
44 | CCc1cc(C(=O)N(CC)CC(=O)Nc2c(F)cccc2F)sc1C | 0%
